Data as given in the supplement of paper PMC8975748.
Where a name gives a salt, the structure may show the parent alone.

The molecules below were run on Saccharomyces cerevisiae BY4741 SeMeCo community (assay: z-score of subpopulation abundance vs DMSO median, subpopulation auxotrophic for LU; higher = larger share of this subpopulation than in DMSO controls). Settings: 10 µM; 24 h; SM minimal medium; subpopulation (auxotrophy): LU.
Procedure, shortened: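 A community of Saccharomyces cerevisiae BY4741 was built from four plasmids that each restored one auxotrophy and encoded a distinct fluorescent protein. Pre-grown overnight to OD600 1.0 and diluted to 0.3, it was dispensed at 70 µl into 384-well plates acoustically predosed with library drugs for a final 10 µM, and grown 24 h in minimal SM medium. Cells were then paraformaldehyde-fixed and imaged by automated confocal microscopy. Thresholds and autofluorescence correction came from single-auxotroph fluorescent strains, and each subpopulation's abundance was scored as a z-score relative to the vehicle-well median.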

SMILES	z-score of subpopulation abundance
NC(=O)N1c2ccccc2CC(=O)c2ccccc21 [Oxcarbazepine]	-0.37
CC(=O)OCC1=C(C(=O)O)N2C(=O)[C@@H](NC(=O)CSc3ccncc3)[C@H]2SC1 [Cephapirin Benzathine]	0.44
COc1ccc(C[C@H](N)C(=O)N[C@H]2[C@@H](O)[C@H](n3cnc4c(N(C)C)ncnc43)O[C@@H]2CO)cc1 [Puromycin 2HCl]	-0.06
OCc1ccccc1O[C@@H]1O[C@H](CO)[C@@H](O)[C@H](O)[C@H]1O [Salicin]	-0.12
O=C(CCCN1CCC(O)(c2ccc(Cl)cc2)CC1)c1ccc(F)cc1 [Haloperidol]	-0.75
COc1cc(O)c(C(=O)Nc2nc(C(=O)NCCN(C(C)C)C(C)C)cs2)cc1OC [Acotiamide]	0.41
CC(=O)OCC(CCn1cnc2cnc(N)nc21)COC(C)=O [Famciclovir]	-0.41
O=C(c1ccccc1)c1ccc2n1CCC2C(=O)O (stereo unspecified) [Ketorolac]	-0.64
CC[C@H]1OC(=O)[C@H](C)[C@@H](O[C@H]2C[C@@](C)(OC)[C@@H](O)[C@H](C)O2)[C@H](C)[C@@H](O[C@@H]2O[C@H](C)C[C@H](N(C)C)[C@H]2O)[C@](C)(O)C[C@@H](C)[C@@H]2N[C@@H](COCCOC)O[C@H]([C@H]2C)[C@]1(C)O [Dirithromycin]	0.32
C#CCC(Cc1cnc2nc(N)nc(N)c2n1)c1ccc(C(=O)N[C@@H](CCC(=O)O)C(=O)O)cc1 (stereo partly specified) [Pralatrexate]	-3.34
NNc1nncc2ccccc12 [Hydralazine HCl]	-0.18
COc1cccc2c1C(=O)c1c(O)c3c(c(O)c1C2=O)CC(O)(C(=O)CO)CC3OC1CC(N)C(O)C(C)O1 (stereo unspecified) [Doxorubicin (Adriamycin) HCl]	8.06
CCN1CCCC1CNC(=O)c1cc(S(N)(=O)=O)ccc1OC (stereo unspecified) [Sulpiride]	-0.37
CCCCC(F)(F)[C@@]1(O)CC[C@H]2[C@@H](CC(=O)[C@@H]2CCCCCCC(=O)O)O1 [Lubiprostone]	-0.53
CCCN[C@H]1CCc2nc(N)sc2C1 [Pramipexole]	0.21
Cc1c(Nc2ncccc2C(=O)O)cccc1C(F)(F)F [Flunixin Meglumin]	-0.33

SMILES	z-score of subpopulation abundance
COc1ccc2[nH]c([S+]([O-])Cc3ncc(C)c(OC)c3C)nc2c1 (stereo unspecified) [Omeprazole Sodium]	-0.12
CO[C@H]1C[C@@H]2CC[C@@H](C)[C@@](O)(O2)C(=O)C(=O)N2CCCC[C@H]2C(=O)O[C@H]([C@H](C)C[C@@H]2CC[C@@H](OP(C)(C)=O)[C@H](OC)C2)CC(=O)[C@H](C)/C=C(\C)[C@@H](O)[C@@H](OC)C(=O)[C@H](C)C[C@H](C)/C=C/C=C/C=C/1C [Ridaforolimus (Deforolimus, MK-8669)]	5.01
C#C[C@]1(OC(C)=O)CC[C@H]2[C@@H]3CCC4=C[C@@H](OC(C)=O)CC[C@@H]4[C@H]3CC[C@@]21C [Ethynodiol diacetate]	-0.48
Cc1ccccc1C(OCCN(C)C)c1ccccc1 (stereo unspecified) [Orphenadrine Citrate]	0.36
CCOc1cc(N)c([N+](=O)[O-])cc1C(=O)NC1CCN(CC2CC=CCC2)CC1 (stereo unspecified) [Cinitapride Hydrogen Tartrate]	0.88
Cc1onc(-c2ccccc2)c1-c1ccc(S(N)(=O)=O)cc1 [Valdecoxib]	-0.06
COc1ccc(Cc2cnc(N)nc2N)cc1OC [Diaveridine]	-0.41
CC1(C)[C@H](C(=O)O)N2C(=O)C[C@H]2S1(=O)=O [Sulbactam sodium]	0.63
CCc1cc(C(N)=S)ccn1 [Ethionamide]	0.05
O=C(O)c1cc(=O)c2c(OCC(O)COc3cccc4oc(C(=O)O)cc(=O)c34)cccc2o1 [Disodium Cromoglycate]	-0.38
Clc1ccc(C(Cn2ccnc2)OCc2c(Cl)cccc2Cl)c(Cl)c1 (stereo unspecified) [Isoconazole nitrate]	-1.43
CCCCCCCCN=C(N)NC(N)=NCc1ccc(Cl)c(Cl)c1 [Olanexidine Hydrochloride semihydrate]	2.95
Nc1nc(N)nc(-c2cc(Cl)ccc2Cl)n1 [Irsogladine]	-1.09
NC(=O)c1ncn([C@@H]2O[C@H](CO)[C@@H](O)[C@H]2O)n1 [Ribavirin]	0.48
CC1(C)S[C@@H]2[C@H](NC(=O)[C@H](N)c3ccccc3)C(=O)N2[C@H]1C(=O)OCOC(=O)[C@@H]1N2C(=O)C[C@H]2S(=O)(=O)C1(C)C [Sultamicillin]	0.83
